# According to PubChem BioAssay (Tox21):
# Inconclusive results are not listed. Where a call stands in place of a potency, no number is given. The source made the active and inactive calls. Unless noted, the call rests on the fitted dose curve; in most records, active means well fitted curve in the direction sought with a large enough effect in the repeat runs; inconclusive means weak or mixed curves; inactive means no such curve, though single readings can be large; an effect the other way counts as inactive or inconclusive.
# How the values were obtained:
# [1] = qHTS assay to test for compound auto fluorescence at 535 nm (green) in HEK293 cells (AID 720680)
# [2] = qHTS assay to test for compound auto fluorescence at 460 nm (blue) in HEK293 cell free culture (AID 720681)
# Method in brief: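 Compounds were added to cell-free DMEM with 10% FBS and fluorescence read directly. The blue channel used 405 nm excitation and 460 nm emission, with triamterene as the reference fluorophore.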
# [3] = qHTS assay to test for compound auto fluorescence at 535 nm (green) in HEK293 cell free culture (AID 720682)
# Method in brief: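 Compounds were pin-transferred into cell-free DMEM with 10% FBS, and green fluorescence was read at excitation 485 nm and emission 535 nm. Intensities were expressed as fluorescein-equivalent values.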
# [4] = qHTS assay to test for compound auto fluorescence at 590 nm (red) in HEK293 cell free culture (AID 720683)
# Method in brief: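 Cell-free wells of DMEM with 10% FBS received compound, and intrinsic fluorescence was read at excitation/emission 540/590 nm. Values expressed as equivalence to Rose Bengal sodium.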
# [5] = qHTS assay to test for compound auto fluorescence at 590 nm (red) in HepG2 cell free culture (AID 720684)
# Method in brief: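 Compounds are added to culture medium (MEM, 10% FBS) lacking cells, then fluorescence is read at excitation 540 nm, emission 590 nm, with Rose Bengal sodium as the equivalency standard.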
# [6] = qHTS assay to test for compound auto fluorescence at 460 nm (blue) in HepG2 cell free culture (AID 720685)
# Method in brief: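 Compound (23 nL) or DMSO pinned into cell-free MEM with 10% FBS; blue fluorescence read at 405/460 nm excitation/emission, expressed as auto-fluorescence equivalency to triamterene.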
# [7] = qHTS assay to test for compound auto fluorescence at 535 nm (green) in HepG2 cell free culture (AID 720686)
# [8] = qHTS assay to test for compound auto fluorescence at 460 nm (blue) in HepG2 cells (AID 720687)
# Method in brief: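 HepG2 cells in MEM with 10% FBS, attached overnight at 37 C, were exposed to compound or DMSO for 1 hr at 37 C, 5% CO2. Blue fluorescence was read at 405/460 nm, with triamterene as reference fluorophore.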
# [9] = target: Glucocorticoid receptor (Homo sapiens) (UniProt P04150); experiment: qHTS assay to identify small molecule agonists of the glucocorticoid receptor (GR) signaling pathway (AID 720691; active means well fitted activation curve with a large enough effect in the signal ratio in the repeat runs, not every such curve was filed as active; the % refers to the signal ratio)
# Sequence of Glucocorticoid receptor (Homo sapiens) (P04150 whole entry, looked up): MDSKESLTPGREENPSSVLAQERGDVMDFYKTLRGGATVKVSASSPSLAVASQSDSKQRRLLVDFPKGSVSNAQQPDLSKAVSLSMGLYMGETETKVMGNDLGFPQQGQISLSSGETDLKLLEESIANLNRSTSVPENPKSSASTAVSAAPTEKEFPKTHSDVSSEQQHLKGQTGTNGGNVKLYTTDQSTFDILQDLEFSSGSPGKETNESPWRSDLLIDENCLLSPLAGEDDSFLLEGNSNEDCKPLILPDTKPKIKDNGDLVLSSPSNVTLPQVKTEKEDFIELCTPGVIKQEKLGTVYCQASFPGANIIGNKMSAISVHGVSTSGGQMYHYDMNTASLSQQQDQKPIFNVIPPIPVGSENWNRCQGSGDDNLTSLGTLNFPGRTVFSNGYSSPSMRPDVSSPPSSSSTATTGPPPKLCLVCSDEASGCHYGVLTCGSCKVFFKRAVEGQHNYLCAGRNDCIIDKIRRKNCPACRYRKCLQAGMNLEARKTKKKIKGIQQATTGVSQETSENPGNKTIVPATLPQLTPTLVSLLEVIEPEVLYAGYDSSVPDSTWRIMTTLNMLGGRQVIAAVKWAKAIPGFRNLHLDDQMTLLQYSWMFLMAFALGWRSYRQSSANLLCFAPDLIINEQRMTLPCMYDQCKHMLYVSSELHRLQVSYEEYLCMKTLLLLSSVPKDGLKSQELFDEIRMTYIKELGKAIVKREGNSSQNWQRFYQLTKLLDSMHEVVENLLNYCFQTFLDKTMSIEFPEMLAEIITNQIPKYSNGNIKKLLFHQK
# Method in brief: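 GR-bla HeLa cells carrying a GRE-driven beta-lactamase reporter, exposed to compounds for 18 h at 37 C. Reporter activation read as fluorescence after 2 h with LiveBLAzer B/G FRET substrate at room temperature.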
# [10] = target: Glucocorticoid receptor (Homo sapiens) (UniProt P04150); experiment: qHTS assay to identify small molecule antagonists of the glucocorticoid receptor (GR) signaling pathway (AID 720692; active means well fitted inhibition curve with a large enough effect in the signal ratio in the repeat runs, not every such curve was filed as active; the % refers to the signal ratio)
# Method in brief: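 GR-bla HeLa cells carrying a GRE-driven beta-lactamase reporter received compound after 4 h plating, then dexamethasone (5 nM final). After 18 h at 37C, the FRET substrate was loaded for 2 h at room temperature and fluorescence read.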
# [11] = qHTS assay to identify small molecule antagonists of the glucocorticoid receptor (GR) signaling pathway - cell viability counter screen (AID 720693); further: nearly all actives have a fitted effect of over 55% in size
# [12] = qHTS assay for identifying genotoxic compounds that show differential cytotoxicity against isogenic chicken DT40 cell lines with known DNA damage response pathways - wild type cell line (AID 743012); further: nearly all actives have a fitted effect of over 60% in size; further: potency means the concentration at half of the fitted maximal effect
# Method in brief: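 Wild-type DT40 cells (300/well) exposed to compounds for 40 hours at 37 C/5% CO2. Viability read by CellTiter-Glo luminescence after 30 min at room temperature.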
# [13] = qHTS assay for identifying genotoxic compounds that show differential cytotoxicity against isogenic chicken DT40 cell lines with known DNA damage response pathways - Rev3 mutant cell line (AID 743014); further: nearly all actives have a fitted effect of over 55% in size; further: potency means the concentration at half of the fitted maximal effect
# [14] = qHTS assay for identifying genotoxic compounds that show differential cytotoxicity against isogenic chicken DT40 cell lines with known DNA damage response pathways - Rad54/Ku70 mutant cell line (AID 743015); further: nearly all actives have a fitted effect of over 60% in size; further: potency means the concentration at half of the fitted maximal effect
# [15] = qHTS assay to identify small molecule antagonists of the androgen receptor (AR) signaling pathway - cell viability counter screen (AID 743033; further: nearly all actives have a fitted effect of over 45% in size)
# [16] = qHTS assay to identify small molecule antagonists of the androgen receptor (AR) signaling pathway using the MDA cell line - cell viability counter screen (AID 743041; further: nearly all actives have a fitted effect of over 45% in size)
# Method in brief: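 Same-well cytotoxicity was assessed by CellTiter-Fluor in MDA-kb2 AR-luc cells after 16 h of compound treatment under R1881 agonism.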
# [17] = target: Androgen receptor (Homo sapiens) (UniProt P10275); experiment: qHTS assay to identify small molecule antagonists of the androgen receptor (AR) signaling pathway (AID 743035; active means well fitted inhibition curve with a large enough effect in the signal ratio in the repeat runs, not every such curve was filed as active; the % refers to the signal ratio)
# Sequence of Androgen receptor (Homo sapiens) (P10275 whole entry, looked up): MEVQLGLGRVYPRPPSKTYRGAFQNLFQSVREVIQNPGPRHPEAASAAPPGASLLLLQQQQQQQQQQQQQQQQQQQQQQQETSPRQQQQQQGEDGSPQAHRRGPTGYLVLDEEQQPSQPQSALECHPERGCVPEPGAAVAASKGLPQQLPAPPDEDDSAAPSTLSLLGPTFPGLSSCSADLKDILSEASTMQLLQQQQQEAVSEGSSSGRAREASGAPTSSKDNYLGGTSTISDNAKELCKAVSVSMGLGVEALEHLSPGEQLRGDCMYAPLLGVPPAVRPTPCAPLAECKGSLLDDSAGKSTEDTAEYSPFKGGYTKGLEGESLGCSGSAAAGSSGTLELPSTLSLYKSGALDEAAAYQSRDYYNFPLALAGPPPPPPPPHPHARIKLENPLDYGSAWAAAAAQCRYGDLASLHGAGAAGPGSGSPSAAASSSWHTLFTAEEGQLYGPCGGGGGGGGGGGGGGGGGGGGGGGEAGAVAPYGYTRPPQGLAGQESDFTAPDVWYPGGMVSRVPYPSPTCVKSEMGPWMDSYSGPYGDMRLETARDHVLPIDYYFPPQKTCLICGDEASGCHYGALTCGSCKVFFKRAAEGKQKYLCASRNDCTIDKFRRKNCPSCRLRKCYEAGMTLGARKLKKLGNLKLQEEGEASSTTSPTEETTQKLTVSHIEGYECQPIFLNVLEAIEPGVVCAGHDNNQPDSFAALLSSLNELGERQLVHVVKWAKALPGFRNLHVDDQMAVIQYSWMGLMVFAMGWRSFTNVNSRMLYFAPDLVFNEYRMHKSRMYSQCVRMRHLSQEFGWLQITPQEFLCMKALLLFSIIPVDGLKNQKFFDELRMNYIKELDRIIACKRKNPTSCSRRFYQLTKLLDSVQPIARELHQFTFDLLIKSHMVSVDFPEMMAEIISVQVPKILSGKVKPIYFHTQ
# Method in brief: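 HEK293 cells stably carrying UAS-beta-lactamase reporter, 2,000/well, given compounds plus R1881 agonist and incubated 16 h at 37C. LiveBLAzer B/G FRET substrate then added for 2 h at room temperature before fluorescence reading.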
# [18] = target: Androgen receptor (Homo sapiens) (UniProt P10275); experiment: qHTS assay to identify small molecule agonists of the androgen receptor (AR) signaling pathway using the MDA cell line (AID 743040; further: nearly all actives have a fitted effect of over 20% in size); conditions: MDA-kb2 AR-luc cells, MMTV luciferase, 16 h; activity change: at 70.3 µM (top of the series), stronger effect = higher value
# Method in brief: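 Human breast carcinoma MDA-kb2 reporter cells (MMTV-luc, AR/GR elements) were treated for 16 h at 37C in 0% CO2 following a 5 h settling period. Signal was quantified by ONE-Glo luminescence.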
# [19] = target: Androgen receptor (Homo sapiens) (UniProt P10275); experiment: qHTS assay to identify small molecule antagonists of the androgen receptor (AR) signaling pathway using the MDA cell line (AID 743042; further: nearly all actives have a fitted effect of over 55% in size)
# Method in brief: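 MDA-kb2 breast carcinoma cells carrying MMTV-luciferase (AR/GR responsive) were co-treated with compounds and the agonist R1881 for 16 h at 37C. Inhibition read as ONE-Glo luminescence; CellTiter-Fluor fluorescence measured in parallel for cytotoxicity.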
# [20] = target: Androgen receptor (Homo sapiens) (UniProt P10275); experiment: qHTS assay to identify small molecule agonists of the androgen receptor (AR) signaling pathway (AID 743036; active means well fitted activation curve with a large enough effect in the signal ratio in the repeat runs, with a control signal flat, not every such curve was filed as active; the % refers to the signal ratio)
# Method in brief: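 Activation was read as beta-lactamase FRET signal from LiveBLAzer B/G substrate, added for 2 h at room temperature. Before that, GeneBLAzer AR-UAS-bla GripTite (HEK293) cells had 16 h compound exposure at 37C.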
SMILES,outcome [1],outcome [2],outcome [3],outcome [4],outcome [5],outcome [6],outcome [7],outcome [8],Potency [9],Potency [10],Potency [11],Potency [12],Potency [13],Potency [14],Potency [15],Potency [16],Potency [17],Potency [18],Potency [19],Potency [20]
CC(Oc1cccc(Cl)c1)C(=O)O (stereo not given),inactive,inactive,inactive,inactive,inactive,inactive,inactive,inactive,inactive,inactive,inactive,inactive,inactive,inactive,inactive,inactive,–,–,–,–
COC1=CC(=O)O[C@@H](/C=C/c2ccc3c(c2)OCO3)C1,inactive,inactive,inactive,inactive,inactive,inactive,inactive,inactive,inactive,inactive,inactive,inactive,inactive,inactive,inactive,inactive,–,–,–,–
CC(C)(C)NCC(O)c1ccccc1Cl (stereo not given),inactive,inactive,inactive,inactive,inactive,inactive,inactive,inactive,inactive,inactive,inactive,inactive,inactive,–,inactive,inactive,–,–,–,–
CCOC(=O)C1OC1(C)c1ccccc1 (stereo not given),inactive,inactive,inactive,inactive,inactive,inactive,inactive,inactive,inactive,inactive,inactive,inactive,inactive,inactive,inactive,inactive,–,–,–,–
CN1CC[C@]23c4c5ccc(O)c4O[C@H]2[C@@H](O)C=C[C@H]3[C@H]1C5,inactive,inactive,inactive,inactive,inactive,inactive,inactive,inactive,inactive,inactive,inactive,–,–,–,inactive,inactive,inactive,inactive,inactive,–
COCc1cnc(C2=NC(C)(C(C)C)C(=O)N2)c(C(=O)O)c1 (stereo not given),inactive,inactive,inactive,inactive,inactive,inactive,inactive,inactive,inactive,inactive,inactive,inactive,inactive,inactive,inactive,inactive,inactive,inactive,inactive,inactive
C=CCc1ccccc1O,inactive,inactive,inactive,inactive,inactive,inactive,inactive,inactive,inactive,inactive,inactive,inactive,inactive,–,inactive,inactive,–,–,–,–
CC[N+]1(C)CCCC(OC(=O)C(O)(c2ccccc2)c2ccccc2)C1 (stereo not given),inactive,inactive,inactive,inactive,inactive,inactive,inactive,inactive,inactive,inactive,–,inactive,inactive,inactive,inactive,inactive,–,–,–,–
CC(C)OC(=O)Cc1ccccc1,inactive,inactive,inactive,inactive,inactive,inactive,inactive,inactive,inactive,inactive,inactive,inactive,inactive,inactive,inactive,inactive,–,–,–,–
CCCCCCCCP(=O)(O)O,inactive,inactive,inactive,inactive,inactive,inactive,inactive,inactive,inactive,inactive,inactive,inactive,inactive,inactive,inactive,inactive,–,–,–,–
C=CCOC(=O)C(C)(C)OC(=O)c1cc(-n2c(=O)cc(C(F)(F)F)n(C)c2=O)ccc1Cl,inactive,inactive,inactive,inactive,inactive,inactive,inactive,inactive,inactive,inactive,inactive,53.4 µM (active),30 µM (active),60 µM (active),–,inactive,–,–,–,–
Clc1ccc2ccccc2c1,inactive,inactive,inactive,inactive,inactive,inactive,inactive,inactive,inactive,inactive,inactive,inactive,inactive,inactive,inactive,inactive,inactive,inactive,inactive,inactive
CCC1CCC(=O)O1 (stereo not given),inactive,inactive,inactive,inactive,inactive,inactive,inactive,inactive,inactive,inactive,inactive,inactive,inactive,–,–,inactive,–,–,–,–
O=C(NCNC(=O)NC1C(=O)NC(=O)N1CO)NC1C(=O)NC(=O)N1CO (stereo not given),inactive,inactive,inactive,inactive,inactive,inactive,inactive,inactive,inactive,inactive,inactive,inactive,inactive,inactive,inactive,inactive,inactive,inactive,inactive,inactive
Nc1ccccc1C(=O)OCCc1ccccc1,inactive,inactive,inactive,inactive,inactive,inactive,inactive,inactive,inactive,inactive,inactive,inactive,inactive,inactive,–,inactive,–,–,–,–
C=CC(=O)OCC,inactive,inactive,inactive,inactive,inactive,inactive,inactive,inactive,inactive,inactive,inactive,inactive,inactive,inactive,inactive,–,–,–,–,–
